# Measurements: PubChem BioAssay (NCI)
# Compounds without any hit were thinned out: in the full panel of roughly 83,000, 20% have a hit.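 Cells were grown in 96-well plates and exposed to the test compound at a single concentration for 48 hours; results are reported as percent growth, with values below 10 considered active.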 Unmarked numbers belong to inactive results. Active and inactive are the calls of the source.
# How the values were obtained:
# Test in all cases: NCI-60 one-dose screen, 48 h (100 = growth as untreated, 0 = no growth, -100 = all killed)
# Conditions in all cases: 10 µM unless noted
# SK-MEL-2 melanoma = system: SK-MEL-2 melanoma
# EKVX NSCLC = system: EKVX NSCLC
# SN12C renal = system: SN12C renal
# UO-31 renal = system: UO-31 renal
# TK-10 renal = system: TK-10 renal
# ACHN renal = system: ACHN renal
# CAKI-1 renal = system: CAKI-1 renal
# A498 renal = system: A498 renal
# CCRF-CEM leukemia = system: CCRF-CEM leukemia
# MOLT-4 leukemia = system: MOLT-4 leukemia
SMILES,growth (SK-MEL-2 melanoma),growth (EKVX NSCLC),growth (SN12C renal),growth (UO-31 renal),growth (TK-10 renal),growth (ACHN renal),growth (CAKI-1 renal),growth (A498 renal),growth (CCRF-CEM leukemia),growth (MOLT-4 leukemia)
COc1cc(OC)c(NC(=O)c2cc3ccccc3cc2O)cc1Cl,15.4%,38.4%,28.1%,-10.7% (active),32.8%,22.7%,6.59% (active),18.8%,26.9%,26.9%
CN(C)Cc1ccc(O)c(C(=O)O)c1,124%,101%,109%,96.4%,70.7%,101%,92.8%,104%,103%,101%
Nc1nc(-c2ccc(Cl)cc2)nc2c1sc(=S)n2-c1ccccc1,83.7%,40.7%,53.2%,-38.4% (active),14.1%,-4.93% (active),42.3%,26.3%,85.4%,82.8%
Cc1ccc(C[P+](c2ccccc2)(c2ccccc2)c2ccccc2)cc1,-4.59% (active),6.8% (active),4.76% (active),88.1%,30.5%,24.4%,44.8%,27.5%,9.9% (active),-31.4% (active)
CC1CCN(CCOc2ccc(CNc3ccc4nc(CCC5CCCCC5)[nH]c4c3)cc2)CC1,-49.9% (active),65%,57.9%,-31.9% (active),73.1%,54.7%,-4.81% (active),2.94% (active),11.8%,11.2%
COc1cccc(/C=C2\COc3ccc(O)c(O)c3C2=O)c1,57.1%,60.2%,-54.3% (active),-93.3% (active),21.5%,-79.2% (active),0.272% (active),111%,3.04% (active),2.08% (active)
N#Cc1ccc2c(c1)C(=O)c1c-2n(CCCN)c(=O)c2cc([N+](=O)[O-])ccc12,-52.2% (active),-88% (active),-100% (active),-100% (active),-100% (active),-100% (active),-91.4% (active),-39.3% (active),-72.6% (active),-62.2% (active)
COC(=O)/C=C1/SC(=Nc2cccc(OC)c2)N(CCc2c[nH]c3ccc(O)cc23)C1=O,57.6%,66.9%,62.3%,55.7%,117%,71.8%,82.2%,64.9%,4.98% (active),-1.26% (active)
Cc1ccc(C)n1-c1ccccc1-n1c(C)ccc1C,108%,92.5%,93.5%,98.1%,128%,102%,71.7%,97.9%,124%,78.7%
C=C(C)[C@@H]1CCC[C@]2(COS(=O)(=O)c3ccc(C)cc3)CC[C@]3(C)[C@@H](CC[C@@H]4[C@@]5(C)CCCNC(C)(C)[C@@H]5CC[C@]43C)[C@@H]12,83.1%,9.77% (active),-94.4% (active),61%,43.2%,44.6%,-68.3% (active),81.3%,1.15% (active),-11.1% (active)
Nc1nc2ccc(-c3nc4ccc5[nH]ncc5c4c4c3CCCC4)cc2s1,96.5%,117%,98.8%,85.7%,96.3%,111%,99.7%,109%,107%,104%
C#CCOc1ccc2ncnc(Nc3ccc(NC(=O)C=C)cc3)c2c1,-0.222% (active),2.42% (active),1.14% (active),-26.4% (active),-62.7% (active),-96.6% (active),24.3%,74.1%,-39.5% (active),-34.7% (active)
NNc1nc(-c2cccnc2)nc2c1sc(=S)n2-c1ccccc1,68%,95.1%,102%,79.3%,83.6%,106%,97.9%,124%,90.5%,86%
Cc1cc(C)c2c(c1)N(C)c1ncnc(-n3cnc4cc(C)ccc43)c1CC2C (stereo not given),16.7%,39%,43.1%,33.1%,40%,49.6%,32.8%,6.61% (active),0.648% (active),12.7%
OCCn1cc(-c2nc(-c3c[nH]c4ncccc34)cs2)c2cc(F)ccc21,66.2%,37.2%,80.3%,39.4%,62.1%,65.8%,70.7%,23%,56%,54.5%
COc1ccc(C(=O)c2cc3c(N)c(C(=O)Nc4ccc(C)cc4)sc3nc2C)cc1,56.1%,40.8%,37.2%,41.2%,61.3%,46.8%,28%,14%,15.7%,20.5%
C#Cc1c2c(c(OC)c3c1OCO3)[C@H]([C@H]1OC(=O)c3c1ccc(OC)c3OC)N(C)CC2,67.7%,89.8%,100%,87.2%,76.1%,93.6%,86.3%,72.6%,80.7%,77.3%
O=C(CSC(=S)n1cnnc1)NC(=O)c1ccccc1,106%,104%,103%,87.8%,101%,105%,104%,106%,99.2%,102%
Cc1cc(=O)oc2cc(OCc3nn4c(Nc5nc6ccccc6s5)c(-c5ccccc5)nc4s3)ccc12,108%,88.4%,91.4%,83.6%,128%,100%,79.5%,91.1%,40.7%,97.5%
c1ccc(-c2oc(-c3ccccc3)c(CN3CCCCC3)c2CN2CCCCC2)cc1,48.4%,41%,31.2%,18.5%,42.2%,44.9%,38.1%,17.5%,24.1%,15.2%
Cc1cccc(CNc2c3ccccc3nc3ccccc23)c1,38%,44.5%,26.1%,14.7%,38.4%,15.8%,17.7%,-2.22% (active),14.8%,2.32% (active)
CSc1nc2ncc([N+](=O)[O-])c(=O)n2[nH]1,107%,100%,108%,87.5%,97.8%,103%,92.8%,88.3%,99.6%,129%
Cc1nc2sc(C(=O)Nc3cccc4ccccc34)c(N)c2cc1C(O)c1ccccc1 (stereo not given),25.3%,39.4%,12.7%,33.4%,52.6%,24.4%,29.5%,-13.7% (active),6.95% (active),6.27% (active)
O=S(=O)(NCCNc1nccc(-c2c(-c3ccc(F)c(O)c3)nc3sccn23)n1)c1ccc(O)cc1,19.8%,56.3%,38.2%,6.46% (active),46.3%,33.3%,27.2%,43.4%,22.2%,19.3%
O=C(Nc1nc2ccccc2s1)c1ccc(F)cc1,114%,77.8%,108%,89.1%,125%,98%,62.9%,89.8%,101%,100%
CCN(CC)S(=O)(=O)c1ccc(S(=O)(=O)N2CCC[C@@H](C(=O)N3CCN(c4nc(C(C)C)no4)CC3)C2)cc1,94.6%,55.1%,84.9%,58.6%,74.5%,68.5%,58.4%,6.31% (active),63.7%,61.1%
COc1ccc(C2CC(c3ccc(Nc4nc(Nc5ccccc5)nc(Nc5ccccc5)n4)cc3)=NN2C(C)=O)cc1 (stereo not given),68.5%,132%,95.7%,78.3%,104%,100%,105%,95.5%,88.6%,71.2%
